Source: PubChem BioAssay (Tox21)
Inconclusive results are not listed. Active and inactive are the calls of the source. Unless noted, calls come from the whole dose curve; as a rule, active = well fitted curve in the direction sought with a large enough effect in the repeat runs; inconclusive = weak or mixed curves; inactive = no such curve, though single readings can be large; an effect the other way counts as inactive or inconclusive.

How the values were obtained:
[1] = qHTS assay to identify small molecule antagonists of the glucocorticoid receptor (GR) signaling pathway - cell viability counter screen (AID 720693); note: nearly all actives have a fitted effect of over 55% in size; note: potency is the fitted concentration of half-maximal effect
[2] = qHTS assay for identifying genotoxic compounds that show differential cytotoxicity against isogenic chicken DT40 cell lines with known DNA damage response pathways - Rev3 mutant cell line (AID 743014); note: nearly all actives have a fitted effect of over 55% in size; note: potency is the fitted concentration of half-maximal effect
[3] = qHTS assay to identify small molecule antagonists of the androgen receptor (AR) signaling pathway - cell viability counter screen (AID 743033; note: nearly all actives have a fitted effect of over 45% in size; note: potency is the fitted concentration of half-maximal effect)
[4] = qHTS assay to identify small molecule antagonists of the androgen receptor (AR) signaling pathway using the MDA cell line - cell viability counter screen (AID 743041; note: nearly all actives have a fitted effect of over 45% in size; note: potency is the fitted concentration of half-maximal effect)
Summary of the method: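 MDA-kb2 AR-luc cells (MMTV-luciferase, AR/GR responsive) treated with compounds plus R1881 agonist for 16 h at 37C. CellTiter-Fluor added at 15.5 h; fluorescence read after 30 min in the same wells.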

[5] = qHTS assay for identifying genotoxic compounds that show differential cytotoxicity against isogenic chicken DT40 cell lines with known DNA damage response pathways - Rad54/Ku70 mutant cell line (AID 743015); note: nearly all actives have a fitted effect of over 60% in size; note: potency is the fitted concentration of half-maximal effect
[6] = biological target: Androgen receptor (Homo sapiens) (UniProt P10275); experiment: qHTS assay to identify small molecule antagonists of the androgen receptor (AR) signaling pathway (AID 743035; active = well fitted inhibition curve with a large enough effect in the signal ratio in the repeat runs, not every such curve was filed as active; the % refers to the signal ratio)
Sequence of Androgen receptor (Homo sapiens) (P10275 whole entry, looked up): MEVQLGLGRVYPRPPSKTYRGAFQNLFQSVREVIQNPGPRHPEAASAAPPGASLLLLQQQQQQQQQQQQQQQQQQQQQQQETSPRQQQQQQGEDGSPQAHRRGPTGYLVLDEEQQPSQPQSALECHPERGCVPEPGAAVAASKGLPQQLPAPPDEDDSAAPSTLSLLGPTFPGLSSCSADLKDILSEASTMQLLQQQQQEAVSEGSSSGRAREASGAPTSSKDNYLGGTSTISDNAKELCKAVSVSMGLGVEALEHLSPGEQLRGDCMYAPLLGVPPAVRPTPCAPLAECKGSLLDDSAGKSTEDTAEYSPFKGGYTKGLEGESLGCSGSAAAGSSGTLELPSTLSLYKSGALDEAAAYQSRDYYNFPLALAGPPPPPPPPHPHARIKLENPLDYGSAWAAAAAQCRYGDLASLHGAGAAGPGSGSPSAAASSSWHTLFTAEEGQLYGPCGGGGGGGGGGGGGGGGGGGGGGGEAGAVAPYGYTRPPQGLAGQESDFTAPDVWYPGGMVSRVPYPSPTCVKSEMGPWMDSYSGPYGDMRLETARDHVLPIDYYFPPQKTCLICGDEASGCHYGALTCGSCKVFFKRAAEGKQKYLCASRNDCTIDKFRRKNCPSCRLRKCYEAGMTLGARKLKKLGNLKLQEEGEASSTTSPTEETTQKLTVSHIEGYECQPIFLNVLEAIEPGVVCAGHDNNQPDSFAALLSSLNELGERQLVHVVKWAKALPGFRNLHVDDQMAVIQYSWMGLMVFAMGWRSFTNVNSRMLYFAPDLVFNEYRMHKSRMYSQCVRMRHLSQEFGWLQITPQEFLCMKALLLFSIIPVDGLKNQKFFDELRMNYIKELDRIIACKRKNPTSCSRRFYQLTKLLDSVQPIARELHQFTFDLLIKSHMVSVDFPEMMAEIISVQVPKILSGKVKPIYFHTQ
Summary of the method: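 Beta-lactamase FRET read (2 h RT incubation with LiveBLAzer B/G) following 16 h of compound plus R1881 treatment of AR-UAS-bla HEK293 cells, which had been pre-incubated 4 h at 37C.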

[7] = biological target: Androgen receptor (Homo sapiens) (UniProt P10275); experiment: qHTS assay to identify small molecule agonists of the androgen receptor (AR) signaling pathway using the MDA cell line (AID 743040; note: nearly all actives have a fitted effect of over 20% in size)
Summary of the method: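 MDA-kb2 breast carcinoma cells carrying MMTV-luciferase (responsive to AR and GR), plated 5 h then treated 16 h with compounds at 37C, 0% CO2. Read-out was ONE-Glo luminescence after 30 min at room temperature.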

[8] = biological target: Androgen receptor (Homo sapiens) (UniProt P10275); experiment: qHTS assay to identify small molecule antagonists of the androgen receptor (AR) signaling pathway using the MDA cell line (AID 743042; note: nearly all actives have a fitted effect of over 55% in size)
Summary of the method: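 MDA-kb2 breast carcinoma cells carrying MMTV-luciferase (AR/GR responsive) were co-treated with compounds and the agonist R1881 for 16 h at 37C. Inhibition read as ONE-Glo luminescence; CellTiter-Fluor fluorescence measured in parallel for cytotoxicity.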

[9] = biological target: Androgen receptor (Homo sapiens) (UniProt P10275); experiment: qHTS assay to identify small molecule agonists of the androgen receptor (AR) signaling pathway (AID 743036; active = well fitted activation curve with a large enough effect in the signal ratio in the repeat runs, with a control signal flat, not every such curve was filed as active; the % refers to the signal ratio)
Summary of the method: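 Agonist activity was scored by beta-lactamase reporter fluorescence in stably transfected HEK293 cells exposed to compounds for 16 h at 37C and 5% CO2. Substrate loading took 2 h at room temperature.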

Measured: Potency

Oc1cccc(O)c1O
active: [2] 48.1 µM
inactive: [1] | [3] | [4]

CCCCC(CC)COP(=O)(O)O (centres undefined)
inactive: [1] | [2] | [5] | [3] | [4]

COc1ccccc1N1CCN(CC(O)COc2cccc3ccccc23)CC1 (centres undefined)
inactive: [1] | [4]
active: [2] 29.8 µM | [5] 29.8 µM

CC(C)C=O
inactive: [1] | [3] | [4]

CCOc1cccc(-n2cc(C(=O)N3CCN(c4cc(C(=O)O)c5ccccc5c4)CC3)nc2-c2ccc(C)cc2)c1
inactive: [1] | [3] | [6] | [7]

O=C(Nc1cccc2c(=O)cc(-c3nn[nH]n3)oc12)c1ccc(OCCCCc2ccccc2)cc1
inactive: [1] | [2] | [3]

C=C(C)CCCC(C)CCO (centres undefined)
inactive: [1] | [3] | [4]
active: [5] 54.5 µM

OCCOCC#CCOCCO
inactive: [1] | [2] | [5] | [3] | [4]

CCn1cc(C(=O)O)c(=O)c2cc(F)c(N3CCNCC3)cc21
inactive: [1] | [2] | [3]

O=C1NCCN1CCO
inactive: [1] | [2] | [5] | [3] | [4]

N#CCc1ccc(Cl)cc1Cl
inactive: [1] | [2] | [5] | [3] | [4]

O=Cc1c2ccccc2c(Cl)c2ccccc12
inactive: [1] | [2] | [5] | [3] | [4]

C[C@H]1c2cccc(O)c2C(O)=C2C(=O)[C@]3(O)C(O)=C(C(N)=O)C(=O)[C@@H](N(C)C)[C@@H]3[C@@H](O)[C@@H]21
not listed: [2] | [5] | [9]
inactive: all other assays above

CC1=C(Br)C(=O)C(Br)=C/C1=C(/c1ccccc1S(=O)(=O)O)c1cc(Br)c(O)c(Br)c1C
active: [2] 20.8 µM | [4] 41.5 µM
inactive: [1]

Clc1cc(Cl)nc(Cl)n1
inactive: [1] | [2] | [3] | [4]

CC(C)=CCC/C(C)=C/CC/C(C)=C/CCC(=O)OC/C=C(\C)CCC=C(C)C
inactive: [1] | [2] | [3] | [4]

CC(C)Nc1cccnc1N1CCN(C(=O)c2cc3cc(NS(C)(=O)=O)ccc3[nH]2)CC1
inactive: [1] | [2] | [3] | [4]

O=[N+]([O-])c1ccc(O/N=C/c2cc(Br)c(O)c(Br)c2)c([N+](=O)[O-])c1
inactive: [1] | [2] | [5] | [4]

Cc1ccc(C(C)(C)O)cc1
inactive: [1] | [2] | [5] | [3] | [4]

Nc1nc2ccc([N+](=O)[O-])cc2s1
inactive: [1] | [3] | [7] | [8]
active: [2] 64.8 µM

O=c1[nH]c2ccc(Cl)cc2o1
inactive: [1] | [2] | [5] | [3] | [4]

O=C(OCC(O)CO)c1ccccc1Nc1ccnc2cc(Cl)ccc12 (centres undefined)
not listed: [5] | [6]
inactive: all other assays above

Oc1c(I)cc(I)c2cccnc12
inactive: [1] | [3] | [4]
active: [5] 13.3 µM

c1ccc2sc(SN(C3CCCCC3)C3CCCCC3)nc2c1
inactive: [1] | [3] | [4]

O=C(/C=C/c1ccc(O)c(O)c1)O[C@@H]1C[C@@](OC(=O)/C=C/c2ccc(O)c(O)c2)(C(=O)O)C[C@@H](O)[C@@H]1O
inactive: [1] | [2] | [5] | [3] | [4]

Cc1ccccc1N=C(N)Nc1ccccc1C
inactive: [1] | [3]
active: [2] 30.1 µM

O=c1cc(-c2ccccc2)oc2ccc3ccccc3c12
inactive: [4] | [8]
active: [1] 54.9 µM | [2] 15.4 µM | [3] 21.9 µM

CC1(C)S[C@@H]2[C@H](NC(=O)C(c3ccccc3)S(=O)(=O)O)C(=O)N2[C@H]1C(=O)O (some centres undefined)
inactive: [1] | [2] | [5] | [3] | [4]

Cc1cccc(O)c1N
inactive: [1] | [3]
